# The source made the active and inactive calls.
# Legend:
# [1] = E. coli DRC41 culture turbidity changes, primary screen, E. coli filamentation inducer project, strain DRC41, OD650, 48 h (AID 1152);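 further: E. coli MC1000 strain DRC41 lacking acrAB efflux pump and sulA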; settings: E. coli DRC41 (acrAB sulA), higher = more signal, called active from +8 up or from −8 down
# [2] = small-molecule binders of probe aLefty1, primary screen, biochemical, small-molecule microarray, 635/667 nm fluorescence (AID 1153); settings: higher = more signal;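 further: score merges spot fluorescence with signal-to-noise ratio from the scanned slide images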
# [3] = PSAC antagonists in infected red cells, primary screen, cell-based, P. falciparum Indochina, OD700, 1 h (AID 1154); settings: P. falciparum Indochina infected RBC osmotic lysis, higher = more signal, called active from +8 up or from −8 down
# [4] = PSAC antagonists in infected red cells, primary screen, cell-based, P. falciparum Indochina, OD700, 2 h (AID 1155);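 further: lysis reports solute entry through the parasite surface anion channel PSAC; channel blockers reduce lysis of infected cells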; settings: P. falciparum Indochina infected erythrocytes, osmotic lysis OD700; higher = more signal, called active from +8 up or from −8 down
# [5] = osmotic lysis modulators in infected erythrocytes, primary screen, PSAC antagonist project, cell-based, P. falciparum Indochina, OD700, 3 h (AID 1156); settings: higher = more signal, called active from +8 up or from −8 down
# [6] = PSAC antagonists in infected red cells, primary screen, cell-based, P. falciparum Indochina, OD700, 18 h (AID 1157); settings: P. falciparum Indochina infected erythrocytes, osmotic lysis OD700, 18 h; higher = more signal, called active from +8 up or from −8 down
# [7] = modulators of S6 phosphorylation in cells, primary screen, cell-based, A549, cytoblot, luminescence, serum-stimulated (AID 1158); settings: A549 phospho-S6 cytoblot, 5 h, higher = more signal;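 further: serum-stimulated A549 lung adenocarcinoma cells; signal is phosphorylated S6 detected by cytoblot immunostaining with HRP secondary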
# [8] = target: NADPH oxidase 2 (Homo sapiens) (UniProt P04839); assay: NOX2-dependent H2O2 signal modulators, primary screen, NOX inhibitor project, cell-based, HEK293-NOX2, PMA-stimulated, Amplex Red fluorescence (AID 1159); settings: 45 min, higher = more signal, called active from +8 up or from −8 down; further: test concentration not given here
# NADPH oxidase 2 (Homo sapiens), sequence (P04839 whole entry, looked up): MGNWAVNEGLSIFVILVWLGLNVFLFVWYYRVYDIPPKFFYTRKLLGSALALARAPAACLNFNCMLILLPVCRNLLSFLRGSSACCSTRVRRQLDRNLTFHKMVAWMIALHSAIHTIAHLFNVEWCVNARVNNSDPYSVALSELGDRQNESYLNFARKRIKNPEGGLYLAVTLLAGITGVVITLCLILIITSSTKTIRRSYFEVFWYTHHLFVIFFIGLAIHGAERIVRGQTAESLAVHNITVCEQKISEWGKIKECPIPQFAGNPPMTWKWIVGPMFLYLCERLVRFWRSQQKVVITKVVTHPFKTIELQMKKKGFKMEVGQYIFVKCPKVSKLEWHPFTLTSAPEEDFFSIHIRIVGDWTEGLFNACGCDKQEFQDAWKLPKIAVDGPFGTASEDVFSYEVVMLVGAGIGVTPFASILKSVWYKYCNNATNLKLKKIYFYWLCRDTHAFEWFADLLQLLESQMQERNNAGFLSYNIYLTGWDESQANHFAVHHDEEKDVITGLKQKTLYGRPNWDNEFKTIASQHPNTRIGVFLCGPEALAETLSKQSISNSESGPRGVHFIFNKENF
# [9] = target: NADPH oxidase 4 (Homo sapiens) (UniProt Q9NPH5); assay: NOX4-dependent H2O2 signal modulators, primary screen, NOX inhibitor project, cell-based, HEK293-NOX4, tetracycline-induced, Amplex Red fluorescence (AID 1160); settings: 45 min, higher = more signal, called active from +8 up or from −8 down
# NADPH oxidase 4 (Homo sapiens), sequence (Q9NPH5 whole entry, looked up): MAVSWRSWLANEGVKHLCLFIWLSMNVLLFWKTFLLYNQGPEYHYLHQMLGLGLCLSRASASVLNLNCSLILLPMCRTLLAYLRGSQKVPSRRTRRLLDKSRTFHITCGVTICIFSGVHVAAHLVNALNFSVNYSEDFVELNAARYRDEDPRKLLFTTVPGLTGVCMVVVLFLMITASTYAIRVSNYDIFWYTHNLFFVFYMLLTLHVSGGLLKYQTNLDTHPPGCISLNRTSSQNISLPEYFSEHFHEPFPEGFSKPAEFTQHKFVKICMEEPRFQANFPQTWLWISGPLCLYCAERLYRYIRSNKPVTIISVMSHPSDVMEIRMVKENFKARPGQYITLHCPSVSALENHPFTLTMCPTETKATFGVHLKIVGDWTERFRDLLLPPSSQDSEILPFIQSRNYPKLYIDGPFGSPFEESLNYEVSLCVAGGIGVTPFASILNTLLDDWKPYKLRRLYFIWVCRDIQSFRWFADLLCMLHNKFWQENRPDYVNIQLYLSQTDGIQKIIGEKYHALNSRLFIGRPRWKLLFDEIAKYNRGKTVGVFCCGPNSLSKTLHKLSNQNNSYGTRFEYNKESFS
# [10] = target: NADPH oxidase 5 (Homo sapiens) (UniProt Q96PH1); assay: NOX5-dependent H2O2 signal modulators, primary screen, NOX inhibitor project, cell-based, HEK293-NOX5, Amplex Red fluorescence (AID 1161); settings: HEK293-NOX5, ionomycin, 45 min, higher = more signal
# NADPH oxidase 5 (Homo sapiens), sequence (Q96PH1 whole entry, looked up): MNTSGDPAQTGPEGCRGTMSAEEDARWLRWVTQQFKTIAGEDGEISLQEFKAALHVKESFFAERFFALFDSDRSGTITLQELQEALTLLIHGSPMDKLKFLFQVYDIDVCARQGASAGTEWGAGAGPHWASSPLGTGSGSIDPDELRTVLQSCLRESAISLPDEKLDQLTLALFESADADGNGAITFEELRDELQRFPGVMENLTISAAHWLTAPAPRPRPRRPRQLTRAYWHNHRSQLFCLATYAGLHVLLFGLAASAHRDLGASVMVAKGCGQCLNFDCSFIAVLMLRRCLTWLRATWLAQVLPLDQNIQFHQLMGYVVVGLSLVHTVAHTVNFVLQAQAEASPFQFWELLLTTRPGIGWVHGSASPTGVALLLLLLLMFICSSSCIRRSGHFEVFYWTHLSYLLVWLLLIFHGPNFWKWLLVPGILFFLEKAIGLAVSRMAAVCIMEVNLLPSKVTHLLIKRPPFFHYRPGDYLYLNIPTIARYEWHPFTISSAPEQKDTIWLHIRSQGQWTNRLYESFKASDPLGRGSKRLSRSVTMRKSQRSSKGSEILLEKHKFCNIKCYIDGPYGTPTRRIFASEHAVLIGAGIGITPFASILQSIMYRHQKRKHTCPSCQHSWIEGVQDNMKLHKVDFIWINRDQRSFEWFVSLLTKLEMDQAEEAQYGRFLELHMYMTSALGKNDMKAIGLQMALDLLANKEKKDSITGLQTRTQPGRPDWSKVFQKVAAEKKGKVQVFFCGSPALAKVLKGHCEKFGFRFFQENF
SMILES,z-score [1],composite z-score [2],z-score [3],z-score [4],z-score [5],z-score [6],z-score [7],z-score [8],z-score [9],z-score [10]
C=CC1c2cc(O)c(OC)cc2CCN1Cc1cc2c(cc1Br)OCO2 (stereo not given),-1.93 (inactive),0.274,15.1 (active),3.15 (inactive),1.57 (inactive),1.01 (inactive),0.0469,-6.22 (inactive),-3.87 (inactive),-4.16
COC(=O)c1c(CC[C@@H](CO)NC(=O)N2CCC[C@H]2Cn2cc(Cc3ccccc3)nn2)oc(C(C)=O)c1C(=O)OC,-0.195 (inactive),-0.177,0.133 (inactive),0.258 (inactive),0.876 (inactive),-0.033 (inactive),0.567,-1.79 (inactive),-0.894 (inactive),-1.85
C=C(C)c1cc2c(c(CCCCCC)n1)[Si](C(C)C)(C(C)C)OC2,-0.959 (inactive),-0.245,1.18 (inactive),0.7 (inactive),-0.0223 (inactive),0.778 (inactive),0.202,-1.98 (inactive),-0.933 (inactive),-2.92
O=C1O[C@@H](c2ccccc2)[C@@H](c2ccccc2)N2[C@@H](c3ccc(O)cc3)[C@]3(C(=O)Nc4ccc(C#CC5(O)CCCCCC5)cc43)[C@@H](C(=O)NC[C@H](O)c3ccccc3)[C@H]12,-0.557 (inactive),0.315,0.996 (inactive),0.707 (inactive),1.08 (inactive),0.973 (inactive),0.173,1.14 (inactive),0.441 (inactive),0.0466
O=C1OCC=C[C@H]2OC34C=CCN(c5ccc(Cl)cc5)C(=O)[C@H]3N(CCO)C(=O)[C@@H]4[C@@H]12 (stereo not given in full),-0.367 (inactive),-0.147,0.506 (inactive),0.0971 (inactive),0.111 (inactive),0.403 (inactive),-0.677,1.12 (inactive),0.908 (inactive),1.31
COC(=O)[C@@]1(Cc2ccc(F)cc2)[C@H]2c3cc(C(=O)N(C)C)n(Cc4cc(F)cc5c4OCOC5)c3C[C@H]2CN1C(=O)c1ccccc1,-0.62 (inactive),0.487,5.56 (inactive),0.0161 (inactive),0.366 (inactive),-1.27 (inactive),1.16,-0.508 (inactive),0.966 (inactive),-3.94
COc1ccc([Si](C)(C)[C@@H]2[C@@H](CC(=O)N(CCO)Cc3ccccc3)O[C@]3(C(=O)N(Cc4cccc(N5CCOC5=O)c4)c4ccccc43)[C@H]2C)cc1,-0.179 (inactive),0.677,5.73 (inactive),1.14 (inactive),-0.0706 (inactive),0.843 (inactive),0.475,1.08 (inactive),1.35 (inactive),1.75
C=C[C@@H](OC)[C@H](OC(=O)Nc1ccc(SC)cc1)c1ccc(O)c(F)c1,-1.51 (inactive),0.44,24.7 (active),7.57 (inactive),2.98 (inactive),1.31 (inactive),-0.618,-2.6 (inactive),-2.4 (inactive),-1.26
C[N+](C)(C)CCCC[C@@H]1NC(=O)[C@H]2C[C@@H](C(=O)NCCCCCCN)[C@@H](c3ccc(O)cc3)N2C1=O,0.429 (inactive),0.284,0.625 (inactive),0.328 (inactive),-2.08 (inactive),0.326 (inactive),0.191,0.00341 (inactive),-1.73 (inactive),0.273
COC(=O)CCCCCCC(=O)Nc1ccc(NC(=O)CCCC[P+](c2ccccc2)(c2ccccc2)c2ccccc2)cc1,-12.4 (active),-0.0601,25.6 (active),9.83 (active),1.95 (inactive),1.43 (inactive),0.274,-0.765 (inactive),0.429 (inactive),0.0901
